PubChem BioAssay (Tox21)
Several values for one entry are separate records, joined by “and”; a condition that tells them apart may be missing. Equal values may be shown once. Results filed as inconclusive are left out. Activity calls are given as the source filed them. Unless noted, the call rests on the fitted dose curve; in most records, active means well fitted curve in the direction sought with a large enough effect in the repeat runs; inconclusive means weak or mixed curves; inactive means no such curve, though single readings can be large; an effect the other way counts as inactive or inconclusive.

What was measured:
[1] = qHTS assay to identify small molecule antagonists of the glucocorticoid receptor (GR) signaling pathway - cell viability counter screen (AID 720693); further: nearly all actives have a fitted effect of over 55% in size; further: potency means the concentration at half of the fitted maximal effect
[2] = qHTS assay for identifying genotoxic compounds that show differential cytotoxicity against isogenic chicken DT40 cell lines with known DNA damage response pathways - wild type cell line (AID 743012); further: nearly all actives have a fitted effect of over 60% in size; further: potency means the concentration at half of the fitted maximal effect
Summary of the method: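 Endpoint: CellTiter-Glo luminescence, 30 min RT. Cells: wild type DT40, 300/well. Exposure: compounds in DMSO, 40 h, 37 C/5% CO2, after ~0.5 h pre-incubation.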

[3] = qHTS assay for identifying genotoxic compounds that show differential cytotoxicity against isogenic chicken DT40 cell lines with known DNA damage response pathways - Rev3 mutant cell line (AID 743014); further: nearly all actives have a fitted effect of over 55% in size; further: potency means the concentration at half of the fitted maximal effect
[4] = qHTS assay for identifying genotoxic compounds that show differential cytotoxicity against isogenic chicken DT40 cell lines with known DNA damage response pathways - Rad54/Ku70 mutant cell line (AID 743015); further: nearly all actives have a fitted effect of over 60% in size; further: potency means the concentration at half of the fitted maximal effect
[5] = qHTS assay to identify small molecule antagonists of the androgen receptor (AR) signaling pathway - cell viability counter screen (AID 743033; further: nearly all actives have a fitted effect of over 45% in size; further: potency means the concentration at half of the fitted maximal effect)
[6] = qHTS assay to identify small molecule antagonists of the androgen receptor (AR) signaling pathway using the MDA cell line - cell viability counter screen (AID 743041; further: nearly all actives have a fitted effect of over 45% in size; further: potency means the concentration at half of the fitted maximal effect)
Summary of the method: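 In this qHTS counter assay, fluorescence intensity after CellTiter-Fluor addition indicated viability of MDA-kb2 AR-luc cells given compounds and R1881 for 16 h at 37C.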

[7] = qHTS assay to identify small molecule antagonists of the thyroid receptor (TR) signaling pathway - cell viability counter screen (AID 743064); further: nearly all actives have a fitted effect of over 50% in size; further: potency means the concentration at half of the fitted maximal effect
Summary of the method: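 GH3.TRE-Luc rat pituitary cells carrying a TRE-luciferase reporter were treated with compound plus 1 nM T3 (final) for 23.5 h at 37 °C. Viability was then read in the same wells by CellTiter-Fluor fluorescence after a further 30 min.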

[8] = qHTS assay to identify small molecule antagonists of the thyroid receptor (TR) signaling pathway (AID 743065); further: nearly all actives have a fitted effect of over 55% in size; further: potency means the concentration at half of the fitted maximal effect; on activity, negative = inhibition: series mostly up to about 70 µM
Summary of the method: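 GH3.TRE-Luc rat pituitary cells carrying two TR response elements driving luciferase were plated for 4 h, given compound plus 1 nM T3 (final), and incubated 23.5 h at 37 C. ONE-Glo luminescence measured reporter inhibition; CellTiter-Fluor fluorescence tracked cytotoxicity.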

[9] = test system: thyroid hormone receptor (rat, GH3 cells); assay: qHTS assay to identify small molecule agonists of the thyroid receptor (TR) signaling pathway (AID 743066; calls by dose curve)
[10] = target: Estrogen receptor (Homo sapiens) (UniProt P03372); assay: qHTS assay to identify small molecule antagonists of the estrogen receptor alpha (ER-alpha) signaling pathway (AID 743069; active means well fitted curve in the direction sought with a large enough effect in the signal ratio in the repeat runs, not every such curve was filed as active; the % refers to the signal ratio)
Summary of the method: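 A 17beta-estradiol challenge was applied right after compound transfer to ER-alpha-UAS-bla HEK293 cells previously kept in charcoal-stripped serum. Plates stood 18 hr at 37C and 5% CO2; fluorescence was read following 2 hr FRET substrate loading at room temperature.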

[11] = qHTS assay to identify small molecule antagonists of the estrogen receptor alpha (ER-alpha) signaling pathway - cell viability counter screen (AID 743074; calls by dose curve;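 further: HEK293 cells carrying ER-alpha-UAS-bla reporter stimulated with 17beta-estradiol; nearly all actives have a fitted effect of over 45% in size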)
[12] = target: Estrogen receptor (Homo sapiens) (UniProt P03372); assay: qHTS assay to identify small molecule agonists of the estrogen receptor alpha (ER-alpha) signaling pathway (AID 743075; calls by dose curve)
[13] = qHTS assay to identify small molecule antagonists of the estrogen receptor alpha (ER-alpha) signaling pathway using the BG1 cell line (AID 743080; calls by dose curve; further: series mostly up to about 70 µM; nearly all actives have a fitted effect of over 25% in size)
Summary of the method: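 Antagonist mode: compounds in DMSO were pinned onto BG1-Luc-4E2 cells alongside 17beta-estradiol agonist, incubated 21.5 h, and ERE-driven luciferase measured with ONE-Glo. Cytotoxicity was multiplexed using CellTiter-Fluor fluorescence.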

[14] = qHTS assay to identify small molecule antagonists of the estrogen receptor alpha (ER-alpha) signaling pathway using the BG1 cell line - cell viability counter screen (AID 743081);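 further: compound given together with 17beta-estradiol as the ER stimulus; nearly all actives have a fitted effect of over 45% in size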; further: potency means the concentration at half of the fitted maximal effect; on activity change, negative = cytotoxicity: series mostly up to about 70 µM
Aromatase (Homo sapiens) = Aromatase (Homo sapiens) (UniProt P11511); assay: qHTS assay to identify aromatase inhibitors (AID 743083); further: nearly all actives have a fitted effect of over 55% in size; further: potency means the concentration at half of the fitted maximal effect; on activity, negative = inhibition: series mostly up to about 70 µM
[15] = target: Androgen receptor (Homo sapiens) (UniProt P10275); assay: qHTS assay to identify small molecule antagonists of the androgen receptor (AR) signaling pathway (AID 743035; active means well fitted inhibition curve with a large enough effect in the signal ratio in the repeat runs, not every such curve was filed as active; the % refers to the signal ratio)
Summary of the method: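 R1881 agonist challenge of a HEK293 UAS-beta-lactamase AR reporter line in the presence of compound (16 h, 37C); signal taken as FRET fluorescence after 2 h with LiveBLAzer B/G substrate at room temperature.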

[16] = target: Androgen receptor (Homo sapiens) (UniProt P10275); assay: qHTS assay to identify small molecule agonists of the androgen receptor (AR) signaling pathway using the MDA cell line (AID 743040; further: nearly all actives have a fitted effect of over 20% in size; further: potency means the concentration at half of the fitted maximal effect)
Summary of the method: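 Cell-based luciferase reporter: MDA-kb2, MMTV promoter (AR + GR response elements). 16 h compound exposure at 37C; ONE-Glo, 30 min RT, luminescence.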

[17] = target: Androgen receptor (Homo sapiens) (UniProt P10275); assay: qHTS assay to identify small molecule antagonists of the androgen receptor (AR) signaling pathway using the MDA cell line (AID 743042; further: nearly all actives have a fitted effect of over 55% in size)
Summary of the method: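 MDA-kb2 cells (human breast carcinoma, stably carrying an MMTV-luciferase reporter responsive to AR and GR) were plated at 3,000 cells/well and preincubated 5 hr at 37C, then given compound plus R1881 agonist for 16 h. ONE-Glo luminescence was read.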

[18] = target: Estrogen receptor (Homo sapiens) (UniProt P03372); assay: qHTS assay to identify small molecule agonists of the estrogen receptor alpha (ER-alpha) signaling pathway using the BG1 cell line (AID 743079); further: nearly all actives have a fitted effect of over 20% in size
[19] = target: Androgen receptor (Homo sapiens) (UniProt P10275); assay: qHTS assay to identify small molecule agonists of the androgen receptor (AR) signaling pathway (AID 743036; active means well fitted activation curve with a large enough effect in the signal ratio in the repeat runs, with a control signal flat, not every such curve was filed as active; the % refers to the signal ratio)
Summary of the method: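 HEK293 cells stably carrying a UAS-driven beta-lactamase reporter (GeneBLAzer AR-UAS-bla-GripTite) were plated at 2,000 cells/well, rested 4 h at 37C, then exposed to compounds in DMSO for 16 h. LiveBLAzer B/G FRET substrate was added for 2 h at room temperature; fluorescence read.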
On the % scale 0 is the no-effect control and ±100 the full control effect.

Sequence of Estrogen receptor (Homo sapiens) (P03372 whole entry, looked up): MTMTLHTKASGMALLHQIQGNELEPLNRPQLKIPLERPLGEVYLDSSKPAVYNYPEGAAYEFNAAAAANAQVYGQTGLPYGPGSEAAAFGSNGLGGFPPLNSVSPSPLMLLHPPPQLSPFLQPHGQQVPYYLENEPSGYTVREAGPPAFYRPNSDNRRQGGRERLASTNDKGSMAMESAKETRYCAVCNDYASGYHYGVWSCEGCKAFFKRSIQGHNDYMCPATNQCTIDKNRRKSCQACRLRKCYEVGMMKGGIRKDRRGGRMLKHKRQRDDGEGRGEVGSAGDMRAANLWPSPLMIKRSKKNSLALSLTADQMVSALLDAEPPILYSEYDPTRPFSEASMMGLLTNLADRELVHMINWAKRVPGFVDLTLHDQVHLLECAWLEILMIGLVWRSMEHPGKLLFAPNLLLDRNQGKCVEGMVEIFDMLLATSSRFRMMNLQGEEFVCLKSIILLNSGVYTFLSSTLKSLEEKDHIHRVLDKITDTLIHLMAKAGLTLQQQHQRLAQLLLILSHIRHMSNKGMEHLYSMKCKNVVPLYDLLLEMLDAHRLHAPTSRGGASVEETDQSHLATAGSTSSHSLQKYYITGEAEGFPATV
Sequence of Aromatase (Homo sapiens) (P11511 whole entry, looked up): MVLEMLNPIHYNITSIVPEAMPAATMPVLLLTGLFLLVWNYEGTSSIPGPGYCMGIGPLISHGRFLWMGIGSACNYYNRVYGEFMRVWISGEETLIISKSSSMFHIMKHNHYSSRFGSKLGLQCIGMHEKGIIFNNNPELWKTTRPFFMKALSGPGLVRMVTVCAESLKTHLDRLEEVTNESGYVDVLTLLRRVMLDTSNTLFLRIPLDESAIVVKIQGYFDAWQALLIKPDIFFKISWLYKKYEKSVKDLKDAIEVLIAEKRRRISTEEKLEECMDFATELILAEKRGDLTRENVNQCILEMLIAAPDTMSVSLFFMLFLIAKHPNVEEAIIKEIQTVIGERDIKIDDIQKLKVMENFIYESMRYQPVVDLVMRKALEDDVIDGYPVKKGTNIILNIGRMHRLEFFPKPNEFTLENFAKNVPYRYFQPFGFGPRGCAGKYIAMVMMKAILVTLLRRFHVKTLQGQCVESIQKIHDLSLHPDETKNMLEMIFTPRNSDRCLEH
Sequence of Androgen receptor (Homo sapiens) (P10275 whole entry, looked up): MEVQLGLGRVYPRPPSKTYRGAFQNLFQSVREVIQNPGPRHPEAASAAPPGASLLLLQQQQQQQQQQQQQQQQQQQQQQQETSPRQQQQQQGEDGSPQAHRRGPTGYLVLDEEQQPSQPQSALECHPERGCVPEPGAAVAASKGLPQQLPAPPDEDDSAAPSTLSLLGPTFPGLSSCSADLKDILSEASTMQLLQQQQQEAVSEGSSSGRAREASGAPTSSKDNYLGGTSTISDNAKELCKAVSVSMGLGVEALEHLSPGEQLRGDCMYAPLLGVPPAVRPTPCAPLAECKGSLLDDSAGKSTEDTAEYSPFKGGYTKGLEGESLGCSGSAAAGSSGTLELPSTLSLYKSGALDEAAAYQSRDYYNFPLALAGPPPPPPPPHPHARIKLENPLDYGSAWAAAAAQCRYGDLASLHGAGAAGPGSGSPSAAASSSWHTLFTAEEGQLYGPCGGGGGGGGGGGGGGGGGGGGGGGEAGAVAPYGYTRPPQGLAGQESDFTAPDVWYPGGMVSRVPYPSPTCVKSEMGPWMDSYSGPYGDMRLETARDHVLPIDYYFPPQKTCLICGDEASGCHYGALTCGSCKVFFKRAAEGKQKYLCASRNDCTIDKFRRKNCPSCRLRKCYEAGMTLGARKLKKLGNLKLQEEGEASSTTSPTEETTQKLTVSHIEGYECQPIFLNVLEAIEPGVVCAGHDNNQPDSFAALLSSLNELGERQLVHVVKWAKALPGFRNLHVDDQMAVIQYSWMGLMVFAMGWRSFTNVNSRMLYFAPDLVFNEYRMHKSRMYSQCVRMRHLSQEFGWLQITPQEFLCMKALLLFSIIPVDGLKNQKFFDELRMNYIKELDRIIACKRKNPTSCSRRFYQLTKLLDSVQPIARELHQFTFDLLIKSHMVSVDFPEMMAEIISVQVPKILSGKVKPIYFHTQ

CC1OC(=O)C(C)OC1=O (centres undefined)
inactive: Potency [1] | Potency [2] | Potency [3] | Potency [4] | Potency [5] | Potency [6] | Potency [7] | Potency [8] | Potency [9] | Potency [10] | Potency [11] | Potency [12] | Potency [13] | Potency [14] | Potency (Aromatase (Homo sapiens))

C/C(=C(\CCOP(=O)(O)O)SC(=O)c1ccccc1)N(C=O)Cc1cnc(C)nc1N
active: Potency [16] 12.7 µM
inactive: Potency [1] | Potency [2] | Potency [3] | Potency [4] | Potency [5] | Potency [15] | Potency [6] | Potency [17] | Potency [7] | Potency [8] | Potency [9] | Potency [10] | Potency [11] | Potency [12] | Potency [18] | Potency [13] | Potency [14] | Potency (Aromatase (Homo sapiens))

CN(C)c1ccc(C(c2ccccc2)c2ccc(N(C)C)cc2)cc1
active: Potency [2] 6.86 µM | Potency [3] 6.86 µM | Potency [4] 8.63 µM | Potency [8] 24.3 µM
inactive: Potency [1] | Potency [5] | Potency [19] | Potency [16] | Potency [6] | Potency [17] | Potency [7] | Potency [9] | Potency [11] | Potency [14] | Potency (Aromatase (Homo sapiens))

NC(N)=NCCC[C@H](N)C(=O)O
inactive: Potency [1] | Potency [2] | Potency [3] | Potency [4] | Potency [5] | Potency [6] | Potency [7] | Potency [8] | Potency [9] | Potency [11] | Potency [12] | Potency [18] | Potency [13] | Potency [14] | Potency (Aromatase (Homo sapiens))

CNC(=O)CN(CCN(CCN(CC(=O)[O-])CC(=O)NC)CC(=O)[O-])CC(=O)[O-].O.[Gd+3]
inactive: Potency [1] | Potency [2] | Potency [3] | Potency [4] | Potency [5] | Potency [6] | Potency [7] | Potency [9] | Potency [11] | Potency [12] | Potency [18] | Potency [13] | Potency [14] | Potency (Aromatase (Homo sapiens))

C=CC(=O)OCCOCCOCCOCCOC(=O)C=C
active: Potency [1] 49.2 µM and 48.5 µM | Potency [2] 13.8 µM and 12.1 µM | Potency [3] 8.68 µM and 6.06 µM | Potency [4] 12.3 µM and 9.6 µM | Potency [5] 24.7 µM | Potency [6] 30.4 µM | Potency [7] 15.4 µM and 17.1 µM | Potency [8] 15.4 µM and 27.1 µM | Potency [14] 61.4 µM | Potency (Aromatase (Homo sapiens)) 15.4 µM and 17.1 µM
inactive: Potency [9] | Potency [11] | Potency [12]

CN(C)C(=O)NC1(c2ccccc2)CCN(CC[C@@]2(c3ccc(F)c(F)c3)CN(C(=O)c3ccccc3)CCO2)CC1
active: Potency [2] 40.2 µM | Potency [3] 25.3 µM | Potency [4] 28.4 µM | Potency [7] 31.9 µM | Potency [8] 56.7 µM
inactive: Potency [1] | Potency [5] | Potency [6] | Potency [11] | Potency (Aromatase (Homo sapiens))

Brc1c2ccccc2c(Br)c2ccccc12
inactive: viability change, negative = cytotoxic [1] -12.6% [at 7.04 µM] | activity change, negative = cytotoxicity [2] 2.6% [at 8.52 µM] | activity, negative = cytotoxicity [3] 2.95% [at 8.53 µM] | activity change, negative = cytotoxicity [4] 3.28% [at 8.55 µM] | activity change, negative = cytotoxicity [5] 0.327% [at 7.04 µM] | viability change, negative = cytotoxic [6] 2.16% [at 8.47 µM] | activity change, negative = cytotoxic [7] 6.61% [at 8.44 µM] | activity, negative = inhibition [8] 5.77% [at 8.44 µM] | activation [9] 0.426% [at 8.08 µM] | activity, negative = cytotoxicity [11] 9.03% [at 6.72 µM] | activation [18] -3.1% [at 8.47 µM] | activity change, negative = inhibition [13] -5.5% [at 8.47 µM] | activity change, negative = cytotoxicity [14] 5.65% [at 8.47 µM]
